High-throughput results as filed in PubChem.
GLS inh: inhibitors of human glutaminase (GLS). O94925. GLS enzymatic activity, qHTS titration. Potency, µM (doses to about 45.5 µM), inactives show at the top dose activity change, negative = inhibition, actives largely listed as inhibitors. 410,000 compounds, 0.21% hits
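Enzyme dispensed in phosphate buffer (45 mM, pH 8.2, 0.02% Tween-20), compounds pinned in, then 1 mM L-glutamine solution and the glutamate oxidase–HRP–Amplex Red mix added; fluorescence read immediately and again after 30 min at room temperature.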
BLM inh: Bloom syndrome helicase (human) inhibition; P54132; recombinant BLM DNA unwinding, fluorescence dequenching; Potency, µM (series often up to 56.1 µM), inactives show top-dose activity change, negative = inhibition, usual class: inhibitors; 350,000 compounds, 0.2% hits; AID 2528;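 further: plate controls were vehicle for no effect and no enzyme for full effect; nearly all actives have a fitted effect of over 35% in size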
APE1 inh-1: inhibitors of human APE1 endonuclease | P27695 | recombinant APE1, TAMRA/BHQ-2 abasic DNA cleavage fluorescence | Potency, µM (highest dose often 65.8 µM), inactives show at the highest dose activity change, negative = inhibition, actives largely listed as inhibitors | 350,000 compounds, 0.35% hits | AID 2517;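 further: plate controls were vehicle for no effect and reference inhibitor for full effect; nearly all actives have a fitted effect of over 55% in size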
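APE1 at 0.75 nM final was preincubated with compound 15 min at room temperature, then 50 nM double-stranded THF abasic-site substrate (5'-TAMRA/3'-BHQ-2) was added. Fluorescence (ex 525/em 598 nm) was read kinetically; third-minus-first read gave activity.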
RECQ1 helicase: RECQ1 (human) helicase inhibition. P46063. RECQ1 DNA unwinding, red fluorescence kinetic read. Potency, µM (series often up to 57.3 µM), without a hit: top-dose activity, negative = inhibition, hits mostly inhibitors. 240,000 compounds, 0.54% hits;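 further: plate controls were vehicle for no effect and no enzyme for full effect; nearly all actives have a fitted effect of over 30% in size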
Target sequence (P46063 whole entry, looked up): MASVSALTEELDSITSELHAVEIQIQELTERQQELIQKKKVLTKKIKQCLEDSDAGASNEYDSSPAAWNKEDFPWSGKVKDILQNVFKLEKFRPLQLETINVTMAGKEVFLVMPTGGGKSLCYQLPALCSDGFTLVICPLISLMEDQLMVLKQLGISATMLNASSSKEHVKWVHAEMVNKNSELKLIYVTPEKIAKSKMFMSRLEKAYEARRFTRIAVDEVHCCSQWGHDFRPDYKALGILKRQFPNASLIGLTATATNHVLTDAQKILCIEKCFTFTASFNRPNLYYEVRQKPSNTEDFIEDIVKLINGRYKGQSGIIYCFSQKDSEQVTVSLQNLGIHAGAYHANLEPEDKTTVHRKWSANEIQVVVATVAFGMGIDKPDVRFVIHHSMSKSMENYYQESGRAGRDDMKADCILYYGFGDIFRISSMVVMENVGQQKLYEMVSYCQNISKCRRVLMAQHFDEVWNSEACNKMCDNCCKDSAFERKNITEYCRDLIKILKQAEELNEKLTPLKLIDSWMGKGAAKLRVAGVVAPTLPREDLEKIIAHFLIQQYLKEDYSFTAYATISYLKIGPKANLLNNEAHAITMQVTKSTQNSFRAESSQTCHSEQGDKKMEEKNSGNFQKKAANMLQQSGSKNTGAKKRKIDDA
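50 nM RECQ1T1 preincubated 15 min with compound in Tris pH 8.0 buffer with MgCl2, DTT, Tween-20 and 2.5 ug/ml poly(dI-dC); started with 200 nM TAMRA/BHQ-2 forked duplex and 2 mM ATP. Unwinding read as fluorescence (525/598 nm), two reads 2 h apart.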
FEN1 inhibitor: inhibitors of human flap endonuclease 1 | Potency, µM (doses to about 114 µM), inactives show at the top dose activity change, negative = inhibition, hits mostly inhibitors | P39748 | AID 588795 | 390,000 compounds, 0.35% hits | Recombinant FEN1 flap cleavage, fluorescence, 15 min; further: nearly all actives have a fitted effect of over 65% in size
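Concentration–response screening of FEN1 (10 nM): 15 min compound preincubation at room temperature, reaction started with 50 nM substrate and read at 0 and 15 min. Corrected, normalized data were fitted by a four-parameter Hill equation.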
PGK inhibitor: T. brucei PGK inhibition | AID 602233 | PGK/GAPDH coupled, Kinase-Glo luminescence, 60 min | Potency, µM (highest dose often 57.5 µM), without a hit: at the highest dose activity change, negative = inhibition, actives largely listed as inhibitors | 380,000 compounds, 0.043% hits; further: nearly all actives have a fitted effect of over 60% in size
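Recombinant glycosomal PGK reaction used 1,3-bisphosphoglycerate generated in-well by GAPDH (100nM final) in 100mM TEA pH 7.6, 5mM MgCl2, 0.01% Tween-20. After 60 minutes at room temperature, ATP was read by Kinase-Glo Plus luminescence end-point.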
APE1 dye cs: counter-screen for APE1 inhibitors: DNA dye displacement | 480 compounds, 7% hits | shares compounds with APE1 inh-1 | Potency, µM (titrated, usually from 28.5 µM), without a hit: at the highest dose activity change, negative = inhibition, hits mostly inhibitors | DNA fluorescent dye displacement counterscreen, fluorescence | AID 2564;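 further: loss of thiazole orange fluorescence as the dye is displaced from duplex DNA; 0% = ThO with dsDNA and no compound and -100% = ThO without dsDNA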
Endo IV inh: blocks E. coli endonuclease IV DNA cleavage. shares compounds with APE1 inh-1. E. coli Endo IV, fluorogenic AP-site DNA cleavage. Potency, µM (top dose mostly 27.1 µM), without a hit: top-dose activity change, negative = inhibition, most hits filed as inhibitors. 560 compounds, 4% hits;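 further: plate controls were uninhibited enzyme wells for no effect and no enzyme buffer wells for full effect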
APE1 inh-2: confirmation of inhibitors of human APE1 endonuclease; shares compounds with APE1 inh-1; purified APE1, fluorogenic abasic-site DNA cleavage; 750 compounds, 44% hits; Potency, µM (highest dose often 57.1 µM), for inactives: at the top dose activity change, negative = inhibition, actives largely listed as inhibitors; further: nearly all actives have a fitted effect of over 30% in size
APE1 FP inh: APE1 (human) DNA binding inhibition, fluorescence polarization. shares compounds with APE1 inh-1. APE1 binding to TAMRA-labelled double-stranded DNA, fluorescence polarization displacement. Potency, µM (highest dose often 28.5 µM), for the others: at the top dose activity, negative = inhibition, most hits filed as inhibitors. 480 compounds, 7% hits. AID 2573
An asterisk follows results filed as active; i = inactive; ? = inconclusive; . = no result given; [ ] = remark or other dose. In the library only some 0.86% were active in any assay of this set; here they are far more common. The call rests on the fitted dose curve; in most records, active means well fitted curve in the direction sought with a large enough effect; inconclusive means small, poorly fitted or top-dose-only effect, or another doubt; inactive means no such curve, though single readings can be large; an effect the other way counts as inactive or inconclusive. Unless noted, on the % scale 0 is the no-effect control and ±100 the full control effect; potency means the concentration at half of the fitted maximal effect.

SMILES	GLS inh	BLM inh	APE1 inh-1	RECQ1 helicase	FEN1 inhibitor	PGK inhibitor	APE1 inh-2	others
C[C@H](NC(=O)OC(C)(C)C)[C@@H](O)c1ccco1	.	.	.	.	-2%	.	.
COc1ccc(C(=O)Oc2ccc3c(-c4ccc(OC)cc4)cc(=O)oc3c2)cc1	.	-6%	4%	-7%	.	.	.
Cc1ccc(C(=O)c2cc(O)c(O)c([N+](=O)[O-])c2)cc1	17%	.	.	.	.	.	.
Cc1cc(C)c2c(/C=C/c3ccc(N(C)C)cc3)ccnc2c1	.	.	.	.	4%	.	.
Cc1ccc(Cn2c(CCNC(=O)C(C)C)nc3ccccc32)cc1	1%	0%	.	.	-6%	-4%	.
O=c1cc(-c2ccc(O)cc2)oc2c(O)c(O)c(O)c(O)c12	11µM*	10µM*	4.5µM*	13µM*	20µM*	4.5µM*	0.5µM*	APE1 dye cs=-14%;Endo IV inh=6%;APE1 FP inh=12%
C#C[C@@]1(OC(C)=O)CC[C@H]2[C@@H]3CCC4=CC(=O)CC[C@@H]4[C@H]3CC[C@@]21C	0%	.	.	.	.	.	.
CN(C)c1ccc(/C=C/c2c3ccccc3cc[n+]2[O-])cc1	.	.	.	.	-2%	.	.
O=C(CSc1ccccc1)Nc1nc2ccccc2[nH]1	-10%	-8%	-3%	-1%	3%	0%	.
Cc1c(CCO)sc[n+]1CC(=O)c1ccccc1	.	.	.	.	23%	.	.
Cc1cccc(-c2nc(CN3CCCC(C(=O)NCc4ccc(Cl)cc4)C3)c(C)o2)c1 (stereo unspecified)	-4%	-10%	.	.	7%	0%	.
O=C(Cc1ccc(NC(=O)N2CCCCc3ccccc32)cc1)Nc1ccccc1Br	3%	-9%	.	.	-4%	i	.
CCCC(=O)O[C@]1(C(=O)CCl)[C@H](C)C[C@@H]2[C@H]3CCC4=CC(=O)C=C[C@]4(C)[C@@]3(F)C(=O)C[C@@]21C	4%	-7%	.	.	.	.	.
NS(=O)(=O)c1cc2c(cc1Cl)N[C@@H](CC1CCCC1)NS2(=O)=O	-9%[20 µM]	0%[21.4 µM]	.	-6%[25.9 µM]	.	.	.
CCOC(=O)N1CCC(N2Cc3cccc(C(=O)NCc4ccc5c(c4)OCO5)c3C2=O)CC1	-10%	-21%	?	-10%	3%	-10%	?
C(=C\c1ccnc2ccccc12)/c1ccc2c(c1)OCO2	.	.	.	.	-10%	.	.
CCN(CC)c1ccc(Nc2nc(N3CCOCC3)c3ccccc3n2)cc1	38%	-3%	1%	i	-20%	4%	.
CN1CCc2cc3c(c4c2[C@H]1[C@H](O)c1ccccc1-4)OCO3	2%	83%	?	81%	40µM*	-9%	11µM*	APE1 dye cs=4.5µM*;Endo IV inh=8.9µM*;APE1 FP inh=13µM*
CCOC(=O)[C@H](CCc1ccccc1)N[C@@H](C)C(=O)N1CCC[C@@H]1C(=O)O	-4%	.	28%	.	-2%	0%	.
Cc1ccc(CSc2nnc(-c3ccc(NC(=O)CCc4ccccc4)cc3)n2C)cc1	.	.	.	.	16%	.	.
O=C(Cc1ccc(OCc2ccccc2)cc1)NO	.	.	.	.	-4%	.	.
COCCCNc1nc(NCc2ccc(C)cc2)c2cnn(C)c2n1	0%	-1%	.	.	-10%	.	.
Nc1cc(N)cc(-c2nc3ccccc3[nH]2)c1	2%	-8%	-1%	-9%	3%	i	.
CCC(Sc1nc2ccsc2c(=O)n1Cc1ccc(C(=O)O)cc1)C(=O)Nc1cc(Cl)ccc1C (stereo unspecified)	-4%	.	.	.	.	?	.
O=C(O)c1cccc2[nH]c(C(F)(F)F)nc12	8%	3%	1%	-1%	-6%	9%	.
SMILES	GLS inh	BLM inh	APE1 inh-1	RECQ1 helicase	FEN1 inhibitor	PGK inhibitor	APE1 inh-2	others
COc1ccccc1CNC(=O)CSC1=Nc2ccccc2N=C(c2ccc(F)cc2)C1	10%	0%	.	.	-5%	-6%	.
Cc1cc(Cl)ccc1NNC(=O)c1cccs1	?	-2%	12%	i	1%	i	.
COC(=O)c1ccc(/C(O)=C(\C#N)c2nc3ccccc3s2)cc1	-8%	-3%	-11%	-2%	-3%	.	.
CC(C)(C)CC(C)(C)N=C1Nc2cc(Cl)c(Cl)cc2N[C@]12C[C@H]1CCCC(=O)N3CC[C@@H](C2)[C@@H]13	.	.	.	.	-13%	.	.
CN(N=O)C(=O)N[C@@H]1[C@@H](O)[C@H](O)[C@@H](CO)O[C@@H]1O	.	.	14%[21 µM]	.	.	.	.
O=C(CSc1nnc2ccccn12)Nc1ccccc1Cl	4%	.	34%	.	-9%	2%	.
CC1(C)S[C@@H]2[C@H](NC(=O)[C@H](N)c3ccccc3)C(=O)N2[C@@H]1C(=O)OCOC(=O)[C@@H]1N2C(=O)C[C@@H]2S(O)(O)C1(C)C	4%	.	.	.	.	.	.
CC[C@@H](C)CCCCC(=O)N[C@@H](CCNCS(=O)(=O)O)C(=O)N[C@H](C(=O)N[C@@H](CCNCS(=O)(=O)O)C(=O)N[C@H]1CCNC(=O)[C@H]([C@@H](C)O)NC(=O)[C@H](CCNCS(=O)(=O)O)NC(=O)[C@H](CCNCS(=O)(=O)O)NC(=O)[C@H](CC(C)C)NC(=O)[C@@H](CC(C)C)NC(=O)[C@H](CCNCS(=O)(=O)O)NC1=O)[C@@H](C)O	.	.	9%	.	.	.	.
CC1OC(OCC2OC(Oc3c(-c4ccc(O)cc4)oc4cc(O)cc(O)c4c3=O)C(O)C(O)C2O)C(O)C(O)C1O (stereo unspecified)	?	-19%	3.5µM*	?	?	?	3.2µM*	APE1 dye cs=?;Endo IV inh=0%;APE1 FP inh=-1%
CN1CCc2c(sc(NC(=O)CSc3ccc(F)cc3)c2-c2nc3ccccc3s2)C1	4%	-6%	.	.	-20%	i	.
[O][C@H]1[C@@H](O)[C@@H](CO)O[C@@H](O[C@@H]2[C@@H]3OC[C@H]2O[C@H](O[C@@H]2[C@@H](O)[C@H](C[C@@H]4[C@@H]5OC[C@H]4O[CH][C@@H]5O)O[C@H](CO)[C@@H]2OS(=O)(=O)O)[C@@H]3OS(=O)(=O)O)[C@@H]1O	.	?	10µM*	4µM*	.	.	7.1µM*	APE1 dye cs=-12%[57.1 µM];Endo IV inh=13%[57.1 µM];APE1 FP inh=-29%[57.1 µM]
Nc1cccc(/C=C2\C=Cc3ccccc32)c1	.	.	.	.	11%	.	.
Cc1ccccc1N=C1NC(=O)/C(=C/c2cccn2-c2cccc(C(=O)O)c2)S1	4%	-5%	18µM*	-19%	-15%	?	11µM*	APE1 dye cs=-4%;Endo IV inh=14%;APE1 FP inh=?
O=C(CSc1nc(-c2ccccc2)nc2ccc(F)cc12)Nc1cccc(C(=O)O)c1	-3%	-10%	2%	-4%	?	-13%	-31%
